The list is not random: actives were taken first. Their share in the collection is about 3.4%.
GCN5L2 inh: blocks human GCN5L2 histone acetyltransferase; Q92830; GCN5L2 HAT assay, ThioGlo1 CoA-SH fluorescence; Potency, µM (highest dose often 58.9 µM), most hits filed as inhibitors; 0.21% of 390,000 active
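Enzyme at 20nM final was mixed with library compounds for 15 min at room temperature. Peptide H3(1-25) at 75uM, acetyl-CoA at 70uM and ThioGlo1 at 50uM were then added. Plates were read immediately and after 20 min (Ex340nm/Em540nm).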
PKM2 act: increases activity of human pyruvate kinase M2; AID 1631; Potency, µM (titrated, usually from 57.5 µM), most hits filed as activators; purified PKM2, Kinase-Glo ATP luminescence, activation; response scale: 0% is enzyme alone, no compound; 0.34% of 260,000 active; note: nearly all actives have a fitted effect of over 55% in size
Target sequence (P14618 whole entry, looked up): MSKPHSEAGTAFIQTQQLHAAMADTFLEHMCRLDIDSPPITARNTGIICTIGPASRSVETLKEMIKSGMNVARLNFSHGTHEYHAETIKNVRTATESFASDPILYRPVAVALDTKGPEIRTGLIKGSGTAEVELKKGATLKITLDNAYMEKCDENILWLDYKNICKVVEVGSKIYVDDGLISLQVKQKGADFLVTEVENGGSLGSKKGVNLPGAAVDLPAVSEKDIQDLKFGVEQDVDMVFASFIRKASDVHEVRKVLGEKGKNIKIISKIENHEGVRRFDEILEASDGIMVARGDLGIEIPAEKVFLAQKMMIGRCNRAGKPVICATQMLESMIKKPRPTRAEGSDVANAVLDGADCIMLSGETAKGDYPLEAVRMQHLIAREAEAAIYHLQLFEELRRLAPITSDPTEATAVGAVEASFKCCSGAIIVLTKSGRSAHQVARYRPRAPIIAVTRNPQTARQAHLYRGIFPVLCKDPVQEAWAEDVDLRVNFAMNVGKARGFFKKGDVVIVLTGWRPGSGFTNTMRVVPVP
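Purified hPK-M2 (>95%) run at intermediate activity with 0.1 mM ADP and 0.5 mM PEP in 50 mM imidazole pH 7.2, KCl, MgCl2; 1 h room temperature. ATP formed read by Kinase-Glo luminescence; normalized to uninhibited and no-enzyme controls.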
GLS inh: inhibitors of human glutaminase (GLS) | O94925 | GLS enzymatic activity, qHTS titration | Potency, µM (series often up to 45.5 µM), hits mostly inhibitors | 0.21% of 410,000 active | AID 624170
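Assay buffer: 45 mM KH2PO4 pH 8.2, 0.02% Tween-20. hKGA acts on L-glutamine (1 mM solution added); product glutamate is reported by an oxidase/peroxidase Amplex Red coupling, with fluorescence taken at baseline and 30 min.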
VDR inh: inhibitors of human vitamin D receptor | P11473 | VDR-SRC2-3 peptide fluorescence polarization, 2 h | Potency, µM, usual class: inhibitors | 0.93% of 400,000 active | AID 504847
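Fluorescence polarization assay measuring small-molecule disruption of VDR binding to the coregulator peptide SRC2-3. Compounds were pin-transferred (23 nl) into the reagent mix and incubated 2 h at room temperature before reading.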
PLK1 PBD block: blocks phosphopeptide binding to human PLK1 polo-box domain. 2.8% of 360,000 active. Potency, µM, actives largely listed as inhibitors. Plk1 PBD binding of FITC phosphopeptide, fluorescence polarization. P53350; note: series mostly up to about 57 µM; nearly all actives have a fitted effect of over 65% in size
Mito fusion act: blocks mitochondrial division or promotes mitochondrial fusion. S. cerevisiae fusion-defective mutant growth rescue, CellTiterGlo 48 h. Potency, µM (titrated, usually from 46.1 µM), hits mostly activators. 0.23% of 320,000 active; note: nearly all actives have a fitted effect of over 45% in size
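Temperature-sensitive fusion-defective S. cerevisiae (e.g. fzo1-1, mgm1-5) were grown with compound in YPEG medium (3% ethanol, 3% glycerol) for 48 hours at 37C. Growth rescue was measured as viability by CellTiterGlo luminescence after 10 minutes at ambient.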
Numbers stand for hits; ! = not confirmed by another sample; [ ] = dose if it differs, or a comment. Calls come from the whole dose curve; as a rule, active = well fitted curve in the direction sought with a large enough effect; inconclusive = small, poorly fitted or top-dose-only effect, or another doubt; inactive = no such curve, though single readings can be large; an effect the other way counts as inactive or inconclusive.

Screening C=CCOC(=O)C1=C(C)NC(SCC(=O)Nc2nccs2)=C(C#N)C1c1cccs1 (stereo unspecified) returned GCN5L2 inh inactive, PKM2 act inactive, GLS inh inactive, VDR inh inactive, PLK1 PBD block 30µM and Mito fusion act inactive.
For CC(C)C[C@H]1CN(CCCC[C@H]2CNC(=O)C(=O)N2CC2CCCCC2)C(=O)C(=O)N1Cc1ccccc1 the results were GLS inh inactive and PLK1 PBD block inactive.
C=C[C@]1(C)C=C2CC[C@H]3[C@@](C)(CCC[C@@]3(C)C(=O)O)[C@@H]2CC1 was read as GCN5L2 inh inactive, GLS inh inactive, VDR inh inactive and PLK1 PBD block 30µM.
Screening O=C(COc1cccc2ccccc12)N/N=C/c1ccccc1OCc1ccc(C(=O)O)cc1 returned GCN5L2 inh inconclusive, PKM2 act inactive, GLS inh inactive, VDR inh inactive, PLK1 PBD block 27µM and Mito fusion act inactive.
CCOC(=O)c1cc2c(=O)n3ccccc3nc2n(Cc2ccco2)c1=NC(=O)c1ccc(Br)cc1 was read as GCN5L2 inh inactive, GLS inh inactive and VDR inh 89.1µM.
`CC(=O)Nc1ccc(NS(=O)(=O)c2ccc3ccccc3c2)cc1` gave GCN5L2 inh inactive, PKM2 act inactive, GLS inh inactive, VDR inh inconclusive, PLK1 PBD block 7.5µM and Mito fusion act inactive.
`CC1CCc2ccccc2N1C(=O)c1cccs1` (stereo unspecified) gave GCN5L2 inh inactive, PKM2 act inactive, GLS inh inactive, VDR inh inconclusive, PLK1 PBD block 21µM and Mito fusion act inactive.
`O=c1c2c3c(sc2nc2n1CCCCC2)CCC3` gave GCN5L2 inh inconclusive, PKM2 act inactive, GLS inh inactive, VDR inh inactive, PLK1 PBD block inactive and Mito fusion act inactive.
`N#CC1=C(N)C(C#N)(C#N)C(c2ccncc2)C2CN(C(=O)OCc3ccccc3)CC=C12` (stereo unspecified) gave GCN5L2 inh inactive, PKM2 act inactive, GLS inh inactive, VDR inh inconclusive, PLK1 PBD block inactive and Mito fusion act inactive.
For CCN(C(=O)Cn1nnc2sc3c(c2c1=O)CCC(C(C)(C)C)C3)c1cccc(C)c1 (stereo unspecified) the results were GCN5L2 inh inactive, GLS inh inactive and VDR inh inactive.
`COC(=O)[C@H](Cc1ccccc1)NC(=O)c1cc(COc2c(F)cccc2F)on1` gave GCN5L2 inh inactive, PKM2 act inactive[0.46 µM], GLS inh inactive, VDR inh inactive, PLK1 PBD block 30µM and Mito fusion act inactive.
For CCOc1ccc(CNC(=O)Cn2nc(C)c3c(C)n(-c4ccc(C)cc4)nc3c2=O)cc1 the results were GCN5L2 inh inactive, GLS inh inactive, VDR inh inactive, PLK1 PBD block 30µM and Mito fusion act inactive.
`CN(C(=O)C1CCN(S(=O)(=O)c2ccccc2)CC1)c1c(N)n(Cc2ccccc2)c(=O)[nH]c1=O` gave GCN5L2 inh inactive, GLS inh inactive, VDR inh inactive, PLK1 PBD block inactive and Mito fusion act inactive.
For N=C1/C(=C\c2ccc(OC(=O)c3ccc(F)cc3)cc2)C(=O)N=C2SC(N3CCCC3)=NN12 the results were GCN5L2 inh inactive, PKM2 act inactive, GLS inh inactive, VDR inh inconclusive, PLK1 PBD block inconclusive and Mito fusion act inactive.
CCCCn1c(Cn2nc(C(=O)O)c3ccccc3c2=O)nc2cc(S(N)(=O)=O)ccc21 was read as GCN5L2 inh inactive, GLS inh inactive, VDR inh inactive, PLK1 PBD block inactive and Mito fusion act inactive.
NC(=O)CCC(NS(=O)(=O)c1ccc(Cl)cc1)C(=O)NCC1CCCCC1 (stereo unspecified) was read as GCN5L2 inh inactive, PKM2 act inactive, GLS inh inactive, VDR inh inconclusive, PLK1 PBD block 11µM and Mito fusion act inactive.
For Cc1nc2cc(-c3ccc(Cl)cc3)nn2c(C)c1CCC(=O)NC(C)c1ccc2c(c1)OCCO2 (stereo unspecified) the results were GCN5L2 inh inactive, PKM2 act inactive, GLS inh inactive, VDR inh inactive, PLK1 PBD block inactive and Mito fusion act 18µM.
Screening O=[N+]([O-])c1ccc(SNc2ccccc2)c([N+](=O)[O-])c1 returned GLS inh inactive, VDR inh inactive and PLK1 PBD block inactive.
For Cn1c(SCC(=O)NC(=O)Cc2ccccc2)nnc1-c1ccc(F)cc1 the results were GCN5L2 inh inactive, GLS inh inactive, VDR inh inactive and PLK1 PBD block inactive.
For Cc1cc(C)c(OCCCCn2cnc3ccccc3c2=O)c(C)c1 the results were GCN5L2 inh inactive, PKM2 act inactive, GLS inh inactive, VDR inh inactive, PLK1 PBD block inactive and Mito fusion act inactive.
Screening N#Cc1c(NC(=O)c2cccnc2)sc2c1CCC2 returned GCN5L2 inh inactive, PKM2 act inactive, GLS inh inactive, VDR inh inactive, PLK1 PBD block inactive and Mito fusion act inactive.
COc1ccc([C@@H]2CC(=O)[C@@H]3CN(S(=O)(=O)c4ccc(C)cc4)[C@H](c4ccccc4)C[C@@H]3N2S(=O)(=O)c2ccccc2)cc1 was read as GLS inh inactive and PLK1 PBD block inactive.
Screening Cc1cc2c(cc1S(=O)(=O)NCc1ccccc1)OCC(=O)N2 returned GCN5L2 inh 25µM!, PKM2 act inactive, GLS inh inactive, VDR inh inactive, PLK1 PBD block inactive and Mito fusion act inactive.
`N#Cc1c(Cl)nsc1NN` gave GCN5L2 inh inactive, PKM2 act inactive, GLS inh inactive, VDR inh inactive, PLK1 PBD block 29.9µM and Mito fusion act inactive.
Screening COc1cc(/C=C2\SC(=O)N(c3ccc(Cl)cc3)C2=O)cc([N+](=O)[O-])c1O returned GCN5L2 inh inactive, PKM2 act inactive, GLS inh inconclusive, VDR inh inactive, PLK1 PBD block inconclusive and Mito fusion act inactive.
Screening COc1ccc(NC(=O)C2CCCCN2N)cc1OC (stereo unspecified) returned GCN5L2 inh inactive, PKM2 act inactive, GLS inh inactive, VDR inh inactive, PLK1 PBD block 27µM and Mito fusion act inactive.
`O=C(CNC(=O)c1ccc2c(=O)n3c(nc2c1)CCC3)Nc1ccc(F)c(F)c1` gave GCN5L2 inh inactive, GLS inh inactive, VDR inh inactive, PLK1 PBD block inactive and Mito fusion act inactive.
Cc1c(Nc2cc(N3CCOCC3)c3nonc3c2[N+](=O)[O-])c(=O)n(-c2ccccc2)n1C was read as GCN5L2 inh inactive, PKM2 act inactive and Mito fusion act inactive.
`COc1cccc(-c2nc(CS(=O)(=O)CC(=O)Nc3cccc(C(C)=O)c3)c(C)o2)c1` gave GCN5L2 inh inactive, GLS inh inactive, VDR inh inconclusive, PLK1 PBD block 24µM and Mito fusion act inactive.
`N#CC(=Cc1ccc(-c2ccccc2)cc1)C(=O)c1ccccc1` gave GLS inh inactive and PLK1 PBD block 1.5µM.

High-throughput results: PubChem BioAssay, National Center for Advancing Translational Sciences (NCATS)
